# Screening results from PubChem BioAssay.
# ZTA DNA inh = ZTA (EBV) inhibition in EBNA-1 counter-screen; P03206; ZTA-DNA binding, fluorescence polarization; inhibition, % at 11 µM; actives 0.15% (n = 320,000); AID 2234; in the data active = inhibition above about 33%
# Target sequence (P03206 whole entry, looked up): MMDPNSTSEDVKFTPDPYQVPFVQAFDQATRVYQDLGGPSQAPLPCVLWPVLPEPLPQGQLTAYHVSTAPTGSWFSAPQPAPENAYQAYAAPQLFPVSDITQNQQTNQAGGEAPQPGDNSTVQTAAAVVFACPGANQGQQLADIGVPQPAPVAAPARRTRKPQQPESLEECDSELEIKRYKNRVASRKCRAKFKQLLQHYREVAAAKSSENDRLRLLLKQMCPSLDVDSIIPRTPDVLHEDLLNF
# dFosB act = activators of delta FosB homodimer, primary screen, biochemical, fluorescence polarization, TAMRA-CDK5 oligo, single point; AID 493131, 2011; purified delta FosB; percent of positive-control signal above neutral wells; activation, % at 25 µM; actives 0.99% (n = 340,000);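 active = mean activation above about 17%, with every replicate also reaching it, limit read from the data, passing the limit was not always enough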
# GRIN3A LBD mod = binders of NR3A ligand-binding domain, primary screen, biophysical, differential scanning fluorimetry, uHTS | NR3A LBD differential scanning fluorimetry, Tm shift; 0% = protein alone, 100% = glycine-bound protein | Tm shift relative to glycine control, % at 25 µM | actives 2.5% (n = 340,000) | AID 1259313, 2017;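 active = melting temperature shift of at least 10% of the positive control shift, at one fixed dose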
# EBNA-1 inhibitor = EBNA-1 DNA-binding inhibitors, primary screen, biochemical, fluorescence polarization | inhibition, % at 14.8 µM | actives 0.34% (n = 300,000); in the data active = inhibition above about 28%
# Rpn11 block = Rpn11 (PSMD14) deubiquitinase inhibitors, primary screen, biochemical, fluorescence polarization, uHTS | 26S proteasome non-ATPase regulatory subunit 14 (Homo sapiens), O00487 | human 26S proteasome, Ub4-pepOG fluorescence polarization; 20S core pre-blocked with epoxomicin | inhibition, % at 20 µM | actives 0.59% (n = 360,000);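 active = inhibition at 20 µM, scaled to each plate's controls, above about 33%, limit read from the data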
# TPT1 inh = Candida albicans TPT1 enzyme inhibitors, primary screen, biochemical, fluorescence polarization; recombinant caTPT1, FP RNA substrate dephosphorylation; inhibition, % at 5 µM; actives 0.81% (n = 300,000);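 active = inhibition above the mean of all tested compounds plus 3 SD, set per screening campaign, cut at about 24% in these data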;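 note: plate controls were DMSO alone for no effect and ferristatin control at 100 nM for full effect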
# caTPT1 confirm = Candida albicans TPT1 inhibitors, confirmation, biochemical, fluorescence polarization, triplicate | shares compounds with TPT1 inh | recombinant caTPT1, RNase T1 coupled | AID 2149, 2009 | actives 74% (n = 2,400) | inhibition, % at 5 µM;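 active = inhibition above the primary screen limit, the mean inhibition of all tested compounds plus 3 SD, cut at about 25% in these data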
# RNase T1 counter = RNase T1 inhibitors, counter-screen for TPT1 inhibitor project, biochemical, fluorescence polarization; shares compounds with TPT1 inh; RNase T1 cleavage, 1536-well; inhibition, % at 5 µM; actives 83% (n = 2,400); AID 2153, 2009;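 active = inhibition above the solvent-only control well mean plus 3 SD, limit set per screening run, cut at about 23% in these data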;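 note: plate controls were DMSO wells with enzyme for no effect and wells without RNase T1 for full effect; inhibitors block cleavage so intact labeled substrate keeps polarization high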
# Target sequence (P00651 whole entry, looked up): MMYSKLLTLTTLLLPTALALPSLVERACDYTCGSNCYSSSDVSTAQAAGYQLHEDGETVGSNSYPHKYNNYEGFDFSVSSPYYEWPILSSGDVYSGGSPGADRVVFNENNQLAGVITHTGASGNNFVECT
# The depositor's hits bear a star; · = no result given. This is a sample that favours compounds with a hit; in the whole collection about 4.5% have one here.
SMILES,ZTA DNA inh,dFosB act,GRIN3A LBD mod,EBNA-1 inhibitor,Rpn11 block,TPT1 inh,caTPT1 confirm,RNase T1 counter
COc1ccc(/C=C2\Oc3cc(OCC(=O)N4CCC(C(=O)O)CC4)ccc3C2=O)c(OC)c1OC,-2,-8,-2,-9,0,2,·,·
CCN(CC)c1ccc(/C=C2\SC(=O)N(C(C)C)C2=O)o1,-1,·,1,-4,·,178*,172*,157*
CS(=O)(=O)Nc1ccc(-c2ccc(/C=C3\SC(N)=NC3=O)o2)cc1,12,2,3,4,22,44*,54*,68*
CCOc1ccc(C2NC(=O)c3ccccc3O2)cc1OC (stereo unspecified),-11,-5,1,-1,-6,-5,·,·
O=C1[C@H](CC[C@H](O)c2ccc(F)cc2)[C@@H](c2ccc(O)cc2)N1c1ccc(F)cc1,-7,·,·,3,·,-3,·,·
COc1ccc(NC(=O)c2ccco2)cc1S(=O)(=O)N1CCCCC1,1,-9,-3,6,-10,0,·,·
CCc1cccc(C)c1NC(=O)CO/N=C(\N)CC(=O)NC1CCCCC1,4,-14,-2,-9,26,9,·,·
Cc1ccc(S(=O)(=O)N2CCN(C(=O)CN3CCN(c4ccc(O)cc4)CC3)CC2)cc1,·,-3,-1,·,-1,·,·,·
Cc1ccc(-c2csc3nc(SCC(=O)N(C)C)n(Cc4ccccc4)c(=O)c23)cc1,8,1,1,-5,7,-1,·,·
O=C(COc1ccccc1[N+](=O)[O-])N/N=C/c1ccc(O)c([N+](=O)[O-])c1,18,-9,-1,14,-5,61*,9,12
O=C(O)c1cc(O)c2c(c1)[C@@H]([C@H]1c3cc(C(=O)O)cc(O)c3C(=O)c3c(O[C@@H]4O[C@H](CO)[C@@H](O)[C@H](O)[C@H]4O)cccc31)c1cccc(OC3O[C@H](CO)[C@@H](O)[C@H](O)[C@H]3O)c1C2=O (stereo partly specified),15,-8,7,94*,34,77*,84*,6
O=C1/C(=C/c2cccs2)SC(=S)N1CCCC(=O)N(CCO)c1ccccc1,22,-3,4,-11,-3,-3,·,·
COC(=O)CCCC(=O)N1CCC(CCC(=O)NC2CC2)CC1,-11,-3,1,-3,-5,-2,·,·
COc1ccc(C(=O)c2c(N)sc3c2CCN(C)C3)cc1,5,2,-1,-15,1,42*,40*,48*
N#CC(C#N)=C/C=C(\Nc1ccc(Cl)cc1)c1ccc(Cl)cc1,3,-9,0,7,14,70*,13,19
CCOC(=O)C1CCN(C(=O)Nc2ccc3nc(-c4ccco4)c(-c4ccco4)nc3c2)CC1,11,13,-2,4,-15,-24,·,·
N#C/C(=C\c1ccc(O)c(O)c1)C(=O)c1ccc(O)c(O)c1,1,-2,2,2,·,27*,69*,74*
CCNc1ccc(Br)cc(C(=O)/C=C/c2ccc(Cl)cc2Cl)c1=O,19,-10,1,9,24,69*,85*,92*
CCCCc1ccc(C2C(C#N)=C(N)SC(N)=C2C#N)s1,-11,·,·,-10,·,137*,64*,76*
C=CCn1c(SCC(=O)Nc2cccc(S(=O)(=O)N(C)c3ccccc3)c2)nnc1C1CC1,6,-8,1,3,-12,-1,·,·
CC(C)(C)NC(=O)NC(=O)Cn1ccsc1=N,0,-3,-2,12,-10,2,·,·
O=C(CN1C(=O)NC2(CCCC2)C1=O)Nc1cc(Cl)ccc1N1CCCCC1,-10,-13,2,-2,9,-4,·,·
